# Measured values published in PubChem BioAssay (EPA / NIEHS).
# Results filed as inconclusive are left out. Activity calls are given as the source filed them. The calls were made as follows: active = hit-call score of the fitted dose curve at least 0.9, where 1 is the maximum; inconclusive = response in the unintended direction; inactive = score below 0.9.
# Tests used:
# [1] = target: Cellular tumor antigen p53 (Homo sapiens) (UniProt P04637); experiment: TOX21_p53_BLA_p2_ratio: Tox21 HCT-116 p53 Agonism Beta-lactamase Assay, Ratio, Phase 2 (AID 2283592)
# Sequence of Cellular tumor antigen p53 (Homo sapiens) (P04637 whole entry, looked up): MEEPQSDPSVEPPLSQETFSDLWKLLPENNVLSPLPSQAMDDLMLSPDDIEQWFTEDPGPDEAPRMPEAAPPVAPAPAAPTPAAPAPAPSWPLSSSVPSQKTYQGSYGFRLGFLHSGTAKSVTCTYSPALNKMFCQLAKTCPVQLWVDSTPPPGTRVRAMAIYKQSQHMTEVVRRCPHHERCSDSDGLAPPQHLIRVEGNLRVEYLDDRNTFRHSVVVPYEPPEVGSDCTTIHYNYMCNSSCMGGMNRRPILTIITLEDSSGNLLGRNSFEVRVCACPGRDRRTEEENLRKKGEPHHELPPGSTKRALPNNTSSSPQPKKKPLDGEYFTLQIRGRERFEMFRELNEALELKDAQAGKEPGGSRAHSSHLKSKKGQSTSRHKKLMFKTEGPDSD
# Outline: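 Cleaved-to-uncleaved substrate ratio (460 vs 530 nm) measured in HCT116 cells with an inducible beta-lactamase reporter linked to p53 activity. Compounds incubated 16 h at 37C before 2 h room-temperature CCF4-AM loading.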
# [2] = TOX21_p53_BLA_p3_viability: Viability Assessment in the Tox21 HCT-116 p53 Agonism Beta-lactamase Assay, Phase 3 (AID 2283593);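 also: cells exposed to compound for 16 h before reading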
# Outline: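 HCT116 cells, 4000/well, dosed 5 h after plating by pin transfer (217-fold dilution from DMSO stock) and incubated 16 h at 37C, 5% CO2. Viability read as ATP luminescence with CellTiter-Glo after 30 min at room temperature.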
# [3] = target: Cellular tumor antigen p53 (Homo sapiens) (UniProt P04637); experiment: TOX21_p53_BLA_p3_ratio: Tox21 HCT-116 p53 Agonism Beta-lactamase Assay, Ratio, Phase 3 (AID 2283596)
# Outline: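 Cells were seeded at 4000/well, rested 5 h at 37C, then dosed with DMSO compound solutions (217-fold dilution) for 16 h. CCF4-AM substrate was loaded for 2 h at room temperature, and the 460/530 nm emission ratio was fitted for gain of signal versus DMSO.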
# [4] = target: Cellular tumor antigen p53 (Homo sapiens) (UniProt P04637); experiment: TOX21_p53_BLA_p5_ratio: Tox21 HCT-116 p53 Agonism Beta-lactamase Assay, Ratio, Phase 5 (AID 2283599)
# Outline: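 HCT-116 p53-bla cells (4000/well) plated 5 h, dosed with compound (217-fold DMSO dilution) for 16 h at 37 C; CCF4-AM substrate 2 h at room temperature. Activity is the 460/530 nm emission ratio (405 nm excitation), fitted in gain-of-signal direction versus DMSO.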
# [5] = TOX21_p53_BLA_p5_viability: Viability Assessment in the Tox21 HCT-116 p53 Agonism Beta-lactamase Assay, Phase 5 (AID 2283600)
# Outline: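 Viability is taken from cellular ATP content, measured by luciferase luminescence in the same wells after the beta-lactamase ratio read. Cells are seeded at 4000 per well and exposed to DMSO-dissolved compounds, diluted 217-fold, for 16 h.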
# [6] = target: Cellular tumor antigen p53 (Homo sapiens) (UniProt P04637); experiment: TOX21_p53_BLA_p4_ratio: Tox21 HCT-116 p53 Agonism Beta-lactamase Assay, Ratio, Phase 4 (AID 2283601)
# Outline: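 HCT-116 p53 beta-lactamase reporter cells (4000/well) preincubated 5 h, then compound (217-fold dilution of DMSO stock) for 16 h at 37C. CCF4-AM substrate added 2 h at room temperature; 460/530 nm emission ratio fitted upward versus DMSO.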
# [7] = TOX21_p53_BLA_p4_viability: Viability Assessment in the Tox21 HCT-116 p53 Agonism Beta-lactamase Assay, Phase 4 (AID 2283597);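 also: hits lower the luminescence signal meaning cytotoxicity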
# Outline: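 Viability is taken as cellular ATP: after 16 h compound exposure of HCT116 cells and a 2 h room-temperature CCF4-AM substrate step, CellTiter-Glo reagent is added and luminescence is measured 30 min later.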
# [8] = TOX21_TR_RXR_BLA_Agonist_Followup_viability: Viability Assessment in the Tox21 Thyroid Hormone Receptor beta Retinoid X Receptor alpha (RXRa) Agonism Beta-lactamase (BLA) Follow-Up Assay (AID 2283970)
# Outline: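 CellTiter-Glo ATP quantitation as viability read-out in RXRa-bla HEK293T cells (2,500/well, charcoal-stripped 2% FBS medium), 16h compound incubation at 37C. Loss of signal versus DMSO taken as cytotoxicity, analyzed by bidirectional curve fitting.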
smiles,measurement,setting,value
O=C1Nc2ccc([N+](=O)[O-])cc2C1=O,AC50,[1],74.4 µM (active)
same,outcome,[2],inactive
same,AC50,[3],85.2 µM (active)
same,AC50,[4],82.1 µM (active)
same,outcome,[5],inactive
same,AC50,[6],72.8 µM (active)
CC(S)C(C)S (centres undefined),outcome,[1],inactive
same,outcome,[2],inactive
same,outcome,[3],inactive
same,outcome,[4],inactive
same,outcome,[5],inactive
same,outcome,[6],inactive
C=CC1CO1 (centres undefined),outcome,[1],inactive
same,outcome,[2],inactive
same,outcome,[3],inactive
same,outcome,[4],inactive
same,outcome,[5],inactive
same,outcome,[6],inactive
O=C(O)[C@@H]1[C@H]2C[C@H]3c4[nH]c5ccccc5c4CCN3C[C@@H]2CC[C@@H]1O,outcome,[1],inactive
same,outcome,[2],inactive
same,outcome,[3],inactive
same,outcome,[4],inactive
same,outcome,[6],inactive
O=C1CC2(CCCC2)CC(=O)N1CCNCC1COc2ccccc2O1 (centres undefined),outcome,[1],inactive
same,outcome,[2],inactive
same,outcome,[3],inactive
same,outcome,[4],inactive
same,outcome,[5],inactive
same,outcome,[6],inactive
O=C(Oc1ccccc1)Oc1ccccc1,outcome,[1],inactive
same,outcome,[2],inactive
same,outcome,[3],inactive
same,outcome,[4],inactive
same,outcome,[5],inactive
same,outcome,[6],inactive
CCN(CC)CCNC(=O)c1ccc(NC(C)=O)cc1,outcome,[1],inactive
same,outcome,[2],inactive
same,outcome,[3],inactive
same,outcome,[4],inactive
same,outcome,[5],inactive
same,outcome,[6],inactive
O=C(NCN1CCOCC1)c1cnccn1,outcome,[1],inactive
same,outcome,[2],inactive
same,outcome,[3],inactive
same,outcome,[4],inactive
same,outcome,[5],inactive
same,outcome,[6],inactive
CC(C)(C)NCC(O)c1ccc(O)c(CO)n1 (centres undefined),outcome,[1],inactive
same,outcome,[2],inactive
same,outcome,[3],inactive
same,outcome,[4],inactive
same,outcome,[5],inactive
same,outcome,[6],inactive
O=C(Nc1ccc(/C=C/c2ccc(NC(=O)c3cc(S(=O)(=O)O)c4cccnc4c3O)cc2S(=O)(=O)O)c(S(=O)(=O)O)c1)c1cc(S(=O)(=O)O)c2cccnc2c1O,outcome,[1],inactive
same,outcome,[2],inactive
same,outcome,[3],inactive
same,outcome,[4],inactive
same,outcome,[5],inactive
same,outcome,[6],inactive
CC(C)NCC(O)COc1cccc2[nH]ccc12 (centres undefined),outcome,[1],inactive
same,outcome,[2],inactive
same,outcome,[3],inactive
same,outcome,[4],inactive
same,outcome,[6],inactive
N#Cc1cc2ccccc2c2ccccc12,outcome,[1],inactive
same,outcome,[2],inactive
same,outcome,[3],inactive
same,outcome,[4],inactive
same,outcome,[6],inactive
O=c1[nH]c(=O)n([C@H]2C[C@H](O)[C@@H](CO)O2)cc1/C=C/Br,outcome,[1],inactive
same,outcome,[2],inactive
same,outcome,[3],inactive
same,outcome,[5],inactive
same,outcome,[6],inactive
CC[C@@H](C)[C@H](N)C(=O)O,outcome,[1],inactive
same,outcome,[2],inactive
same,outcome,[3],inactive
same,outcome,[6],inactive
C[C@H](CCCC(C)(C)O)[C@H]1CC[C@H]2[C@@H]3CC=C4C[C@@H](O)CC[C@]4(C)[C@H]3CC[C@]12C,outcome,[1],inactive
same,outcome,[2],inactive
same,outcome,[3],inactive
same,outcome,[6],inactive
COC(=O)CCC(=O)CN,outcome,[1],inactive
same,outcome,[2],inactive
same,outcome,[3],inactive
same,outcome,[5],inactive
C#C[C@]1(OC(C)=O)CC[C@H]2[C@@H]3CCC4=CC(=O)CC[C@@H]4[C@H]3CC[C@@]21C,outcome,[1],inactive
same,outcome,[2],inactive
same,outcome,[3],inactive
same,outcome,[4],inactive
same,outcome,[6],inactive
CCS(=O)(=O)CCn1c([N+](=O)[O-])cnc1C,outcome,[1],inactive
same,outcome,[2],inactive
same,outcome,[3],inactive
same,outcome,[6],inactive
CC=C(C)C(=O)OCCC(C)CCC=C(C)C (centres undefined),outcome,[1],inactive
same,outcome,[2],inactive
same,outcome,[7],inactive
CC1=C(/C=C/C(C)=C/C=C/C(C)=C/C(=O)Oc2c(C)c(C)c3c(c2C)CC[C@@](C)(CCC[C@H](C)CCC[C@H](C)CCCC(C)C)O3)C(C)(C)CCC1,outcome,[1],inactive
same,AC50,[2],42.8 µM (active)
same,outcome,[3],inactive
same,outcome,[4],inactive
same,outcome,[6],inactive
O=C(O)C1CCCN1 (centres undefined),outcome,[1],inactive
same,outcome,[2],inactive
same,outcome,[3],inactive
same,outcome,[4],inactive
same,outcome,[6],inactive
CO[Si](CCCCl)(OC)OC,outcome,[1],inactive
same,outcome,[2],inactive
same,outcome,[3],inactive
same,outcome,[4],inactive
same,outcome,[6],inactive
Cc1ccc(O)c([N+](=O)[O-])c1,outcome,[1],inactive
same,outcome,[2],inactive
same,outcome,[7],inactive
C=C1CC[C@@H]2[C@](C)(CO)[C@H](O)CC[C@@]2(C)[C@@H]1C/C=C1/C(=O)OC[C@H]1O,outcome,[1],inactive
same,outcome,[2],inactive
same,outcome,[3],inactive
same,outcome,[4],inactive
same,outcome,[6],inactive
CCCCCCCCCCCCCCCCCCO,outcome,[1],inactive
same,outcome,[2],inactive
same,outcome,[3],inactive
same,outcome,[4],inactive
same,outcome,[6],inactive
CC1=C(/C=C/C(C)=C\C=C\C(C)=C\C(=O)O)C(C)(C)CCC1,outcome,[1],inactive
same,outcome,[2],inactive
same,outcome,[3],inactive
same,outcome,[4],inactive
same,outcome,[6],inactive
same,outcome,[8],inactive
COC(=O)CCC[N+](C)(C)C,outcome,[1],inactive
same,outcome,[2],inactive
same,outcome,[3],inactive
same,outcome,[5],inactive
CO/N=C(\C(=O)N[C@@H]1C(=O)N2C(C(=O)O)=C(CSc3nc(=O)c(O)nn3C)CS[C@H]12)c1csc(N)n1,outcome,[1],inactive
same,outcome,[2],inactive
same,outcome,[3],inactive
same,outcome,[4],inactive
same,outcome,[6],inactive
CCn1cc(C(=O)O)c(=O)c2cc(F)c(N3CCNCC3)nc21,outcome,[1],inactive
same,outcome,[2],inactive
same,outcome,[3],inactive
same,outcome,[4],inactive
same,outcome,[6],inactive
CC(=O)O[C@H]1C[C@@H]2CC[C@@H]3[C@H](CC[C@@]4(C)[C@H]3C[C@H]([N+]3(C)CCCCC3)[C@@H]4OC(C)=O)[C@@]2(C)C[C@@H]1N1CCCCC1,outcome,[1],inactive
same,outcome,[2],inactive
same,outcome,[3],inactive
same,outcome,[5],inactive
same,outcome,[6],inactive
NC(N)=NCC1COC2(CCCCC2)O1 (centres undefined),outcome,[1],inactive
same,outcome,[2],inactive
same,outcome,[3],inactive
same,outcome,[5],inactive
same,outcome,[6],inactive
Clc1cc(Cl)c(Cl)nc1Cl,outcome,[1],inactive
same,outcome,[2],inactive
same,outcome,[3],inactive
same,outcome,[5],inactive
same,outcome,[6],inactive
CN(C(=O)C(Cl)Cl)c1ccc(OC(=O)c2ccco2)cc1,outcome,[1],inactive
same,outcome,[2],inactive
same,outcome,[7],inactive
